High-throughput results deposited in PubChem by National Center for Advancing Translational Sciences (NCATS).
Most compounds without a hit are left out; they make up all but 3.3% or so of the library.
PI4K2A inh = PI4K2A (human) kinase inhibition. Q9BTU6. purified PI4K2A, ADP-Glo luminescence, 1 h; hits give low values. activity change, negative = inhibition, % at 76.9 µM. actives 0.13% (n = 420,000). AID 1346378; in the data active = activity change below about -50%; inconclusive = mostly about -30% to -49%
Target sequence (Q9BTU6 whole entry, looked up): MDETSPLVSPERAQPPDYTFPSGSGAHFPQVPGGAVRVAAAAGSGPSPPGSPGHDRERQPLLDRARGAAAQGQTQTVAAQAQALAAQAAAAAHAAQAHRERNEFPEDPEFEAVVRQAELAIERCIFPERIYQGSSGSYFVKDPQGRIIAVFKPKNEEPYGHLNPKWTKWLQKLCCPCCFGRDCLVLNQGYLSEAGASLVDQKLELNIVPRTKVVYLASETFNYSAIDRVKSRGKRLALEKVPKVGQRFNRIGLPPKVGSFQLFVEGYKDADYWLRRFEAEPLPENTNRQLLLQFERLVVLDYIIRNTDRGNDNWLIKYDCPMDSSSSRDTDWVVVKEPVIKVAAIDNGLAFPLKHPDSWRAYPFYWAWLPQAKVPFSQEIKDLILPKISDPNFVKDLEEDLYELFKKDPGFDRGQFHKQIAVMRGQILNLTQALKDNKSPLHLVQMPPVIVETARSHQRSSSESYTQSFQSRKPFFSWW
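Compounds are screened against recombinant PI4K2A using PI as substrate and ATP, the latter dispensed at 300 microM. Reactions run one hour at ambient temperature before ADP-Glo detection; full inhibition defined by wells lacking enzyme.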
LDHA inh = inhibitors of human lactate dehydrogenase A; purified LDHA, NADH/diaphorase-resazurin fluorescence; hits give low values; actives 0.15% (n = 480,000); activity change, % (values are at about 110 or 230 µM); in the data active = activity change below about -30%; inconclusive = mostly about -25% to -30%
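Enzyme activity of human lactate dehydrogenase 5 (2 nM; 0.06 mM NADH, 0.2 mM pyruvate, 5 min, RT) is measured via a resazurin/diaphorase fluorescence readout of residual NADH.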
PI5P4K alpha inh = blocks human PI5P4K alpha kinase activity; P48426; PI5P4Kalpha enzyme, ADP-Glo luminescence, 60 min; hits give low values; max response, %; actives 1.2% (n = 330,000); AID 652105; active = max response of -50% or lower; inconclusive = between -30% and -50%; inactive = -30% or higher; note: value at the top dose of about 77 µM
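Reactions run in 0.038 M HEPES pH 7.4, 0.28 mM EGTA, 0.1% CHAPS and 5% DMSO, with PI5P4Kalpha, substrate, compound and 5 microM ATP final, one hour at room temperature. Readout is ADP-Glo luminescence.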
D3 ag = D3 dopamine receptor (human) agonism; AID 652048; D3R DiscoveRx beta-arrestin cells, luminescence, 90 min; max activation, %; actives 0.58% (n = 410,000); P35462; in the data active = max activation above about 30%
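Agonist mode: compounds and dopamine controls were applied to plated cells for 90 min at 37 degrees C after an overnight attachment at 1500 cells/well. Luminescent read-out followed 30 - 60 minutes at room temperature with DiscoveRx detection reagent.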
D3 antag = blocks the human D3 dopamine receptor | P35462 | D3R cells, DiscoveRx beta-arrestin luminescence, antagonist mode; hits give low values | max response, negative = inhibition, % | actives 2.5% (n = 360,000); in the data active = max response below about -50%; inconclusive = no clear call, values can overlap the other calls
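Cells plated overnight at 1500 cells/well, then exposed to library compounds with dopamine controls for 90 minutes at 37 degrees C. DiscoveRx reagent added for 30–60 minutes at room temperature; luminescence read, quantitative HTS format.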
Numbers stand for hits; i = inactive; ? = inconclusive; nt = not tested or not shown.

SMILES	PI4K2A inh	LDHA inh	PI5P4K alpha inh	D3 ag	D3 antag
O=C(Nc1nnc(-c2ccc(F)cc2)s1)c1ccco1	i	i	i	i	i
CCn1c(=O)c(C(=O)NCCc2ccccc2)c(O)c2ccccc21	i	i	i	i	i
CCn1c(SCC(=O)O)nc2c1c(=O)[nH]c(=O)n2C	nt	i	nt	nt	nt
CCC(=O)C1=C(c2ccc3c(c2)CCCC3)N(C(=O)CC)n2cnnc2S1	nt	i	nt	nt	nt
CCOc1ccc2oc(=O)cc(CN3CCN(Cc4ccccc4)CC3)c2c1	i	i	i	i	i
CCCC(C(=O)NCCC12CC3CC(CC(C3)C1)C2)c1ccccc1 (stereo not given)	nt	i	nt	nt	nt
O=C(CNc1ccc(Br)cc1)Nc1ccc(C(F)(F)F)cc1	nt	i	nt	nt	nt
CCc1ccc(NC(=O)[C@H](NC(=O)[C@@H]2Cc3ccccc3CN2)c2ccccc2)cc1	i	i	i	i	-101
CC(=O)OCCCNc1cc(SCc2ccco2)c2nonc2c1[N+](=O)[O-]	?	i	-50.7	i	i
O=C(OCCOc1ccc(F)cc1)c1ccc2nccnc2c1	nt	i	nt	nt	nt
O=C1C2C3C=CC(C3)C2C(=O)N1/N=C/c1cc(Br)cc([N+](=O)[O-])c1O (stereo not given)	i	i	?	i	-68
CC(C)Nc1nc(NCCN2CCCC2)c2sc(-c3ccccc3)cc2n1	i	i	i	i	-65
N#Cc1c(Nc2ccccc2C(F)(F)F)s[nH]c1=O	i	i	?	i	?
CCn1c(CNc2nc3ccccc3n2C(C)C)nc2ccccc21	i	?	i	i	-58.9
C=C(CS(=O)(=O)c1ccc2ccccc2c1)c1ccccc1	nt	i	nt	nt	nt
COc1cccc(NC(=O)c2ncoc2-c2ccc(C)o2)c1	nt	i	nt	nt	nt
C#CC(=O)N(c1ccc(OC)cc1OC)C(C(=O)NC1CCCC1)c1cccs1 (stereo not given)	i	i	i	i	-51
CCc1ccc(S(=O)(=O)/N=C2\C=C(NS(=O)(=O)c3ccccc3)C(=O)c3ccccc32)cc1	-50.1	i	?	i	?
CN(C)CCN1CCN(C2CN(Cc3cn(Cc4ccc(C(F)(F)F)cc4)nn3)S(=O)(=O)C2)CC1 (stereo not given)	i	i	i	i	?
Cc1cc(C)n(-c2nc3c(c(=O)n(CC(N)=O)c(=O)n3C)n2Cc2ccccc2F)n1	nt	i	nt	nt	nt
Cc1ccc(C(=O)c2coc3c2C(=O)C(=O)c2ccccc2-3)cc1	i	i	nt	i	i
CCOc1ccccc1NC(=O)c1ccc(-n2cncn2)nc1	i	i	i	i	i
Cc1ccc(/C=C/C(=O)c2ccc([N+](=O)[O-])o2)cc1	i	i	i	i	-62.4
Cc1nc(N2CCOCC2)c2cc(-c3ccccc3)sc2n1	i	i	i	i	-57
OC(CCCN1CCCCC1)(c1ccccc1)c1ccccc1	i	i	i	i	-101
SMILES	PI4K2A inh	LDHA inh	PI5P4K alpha inh	D3 ag	D3 antag
Cn1cccc1C(=O)NC(=O)COC(=O)c1ccc(S(C)(=O)=O)cc1	i	i	i	i	i
CC(C)(C)NC(=O)C(c1cccs1)N(C(=O)C(=O)NC1CCCC1)c1ccccc1F (stereo not given)	i	i	i	i	-65
COc1ccccc1C(=O)Nc1c(C(=O)c2ccccc2)oc2ccccc12	i	i	nt	i	nt
N#Cc1c(-c2ccncc2)c2c([nH]c1=S)CCCC2	i	i	-60	i	i
CN1CCCN(c2cc(-c3ccc4ccccc4c3)nc3ccnn23)CC1	i	i	i	i	-67
Cc1ccccc1-n1c(C)cc(/C=N/Nc2ccc([N+](=O)[O-])cn2)c1C	i	i	i	i	i
CC(=O)NC(C)(c1ccccc1)c1nc(-c2cncnc2)cs1 (stereo not given)	i	i	i	i	-60
C[C@@H](NC(=O)c1nc[nH]c1C(=O)NCC(=O)OCc1ccccc1)c1ccccc1	i	i	i	47	i
CCC(=O)OC1(C)C(=O)C=C2C=C(c3ccsc3)OC=C2C1=O (stereo not given)	i	i	-73	i	i
CC(C)(C)c1ccccc1OCCOCCN1CCCCCC1	i	i	i	i	-62
C=CCNc1nc(C(=O)OCC(=O)c2cccc(Br)c2)cs1	i	i	-59	i	i
COc1ccccc1/C=C/c1nc(C#N)c(NCCN(C)C)o1	nt	i	nt	nt	nt
N#Cc1c(Nc2ccccc2Cl)s[nH]c1=O	i	i	?	i	-64.7
COc1ccc(C(=O)Nc2ccc3oc(-c4ccncc4)nc3c2)c(OC)c1	nt	i	nt	nt	nt
COc1ccccc1N1CCN(C2CCN(S(=O)(=O)c3ccc(NC(C)=O)cc3)CC2)CC1	i	i	i	i	i
COc1ccc(/C=C(/C(=O)c2cccs2)N2C=CC=CC2=C(C#N)C#N)cc1	i	i	i	i	-81
CN(C(=O)COn1nnc2ccc(S(=O)(=O)N3CCOCC3)cc21)c1ccccc1	i	i	i	i	i
O=C(O)CN1C(=O)S/C(=C/c2ccc(F)cc2)C1=O	nt	i	nt	nt	nt
Cc1nc(C)c(-c2csc(Nc3ccc(N)cc3)n2)s1	i	i	i	i	i
COc1ccc(S(=O)(=O)N2CCC(N3CCN(c4ccccc4OC)CC3)CC2)cc1	i	-31.6	i	i	?
O=C(O)CC/C(=C/c1csc(-c2ccc(Cl)cc2)n1)c1nc2ccccc2s1	nt	i	nt	nt	nt
CC(C)c1ccc(S(=O)(=O)/N=C2\C=C(NS(=O)(=O)c3ccccc3)C(=O)c3ccccc32)cc1	i	i	-67.8	i	?
COc1ccc(C[C@H]2CN3C(=NC[C@@H]3Cc3ccc(O)cc3)N2C[C@H](C)NC(=O)c2ccc(C)c(Br)c2)cc1	i	i	i	i	-81
Clc1ccc(C2CC(c3ccccc3)Nc3ncnn32)cc1 (stereo not given)	i	i	i	i	i
COc1ccc2c(CN3CCCCC3)cc(=O)oc2c1	i	i	i	i	i
SMILES	PI4K2A inh	LDHA inh	PI5P4K alpha inh	D3 ag	D3 antag
CO[C@@H]1CN(C)C(=O)c2cc(NC(=O)NC3CCCCC3)ccc2OC[C@@H](C)N(CC2CCOCC2)C[C@@H]1C	i	i	i	i	-59.7
CC1=C(C(=O)OCc2ccccc2)C(c2ccccc2OS(=O)(=O)c2ccc(C)cc2)NC(=O)N1CCCC(=O)O (stereo not given)	i	i	-72	i	i
COc1ccc(OCC(=O)NNC(=O)C2CCN(c3ncnc4sc(C)c(C)c34)CC2)cc1	i	i	i	i	i
S=C(NN=C1CCCCCC1)Nc1ccc(Cl)cc1	i	i	nt	i	i
Cc1c(N2C(=O)c3ccc4c5c(ccc(c35)C2=O)CC4)c(=O)n(-c2ccccc2)n1C	i	i	-64	i	i
COc1ccc(CCNC(=O)CCN2C(=O)COc3ccc(C)cc32)cc1OC	i	i	i	i	-65
CCCn1c2c(c(=N)c3c1CCC3)CCC2	i	i	i	i	i
CCN(CC)CCCNCC(=O)Nc1cc(C)on1	i	-30	i	i	i
CCN(c1ccccc1)S(=O)(=O)c1cccc(C(=O)NCC(c2ccc(OC)cc2)N2CCCCC2)c1 (stereo not given)	i	i	i	i	-122
